The whole screen tested about 5,500 compounds, of which about 2,000 (36%) were called active. Not shown: some 18% with an inconclusive outcome. Cut-off read from the data, not from the text of the source: active = normalized growth mostly below about 0.91 (no sharp cut-off); inconclusive = no clear call, values can overlap the other calls; inactive = mostly above about 0.92. Some of the results follow.
Experiment: chemical genetic growth profiling, strain panel (AID 1159580);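 note: tested at 20 µM; growth read once vehicle control cultures reached saturation at 30 °C; 1 = growth at the plate median or of vehicle wells; lower values mean less growth of the strain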
Conditions: growth OD

Measured: normalized growth

COc1ccccc1OCCNCC(O)COc1cccc2[nH]c3ccccc3c12 (stereo unspecified)
inactive: S. cerevisiae deletion strains, locus YKL009W, strain mrt4, stronger effect = lower value 1.01 | S. cerevisiae deletion strains, locus YKL068W, stronger effect = lower value 1.01 | S. cerevisiae deletion strains, locus YKL085W, strain MDH1 (second series), stronger effect = lower value 1.01 | S. cerevisiae deletion strains, locus YKL085W, strain MDH1, stronger effect = lower value 1.01 | S. cerevisiae deletion strains, locus YKL160W, strain elf1, stronger effect = lower value 1.01 | S. cerevisiae deletion strains, locus YKL190W, strain CNB1, stronger effect = lower value 0.997 | S. cerevisiae deletion strains, locus YKR001C, strain vps1, stronger effect = lower value 1.05 | S. cerevisiae deletion strains, locus YKR026C, strain gcn3, stronger effect = lower value 1.02 | S. cerevisiae deletion strains, locus YKR091W, strain srl3, stronger effect = lower value 1.01 | S. cerevisiae deletion strains, locus YLL001W, strain dnm1, stronger effect = lower value 1.01 | S. cerevisiae deletion strains, locus YLL026W, stronger effect = lower value 1.02 | S. cerevisiae deletion strains, locus YLL041C, strain sdh2, stronger effect = lower value 1.01 | S. cerevisiae deletion strains, locus YLR027C, strain aat2, stronger effect = lower value 1.01 | S. cerevisiae deletion strains, locus YLR039C, strain RIC1, stronger effect = lower value 1.09 | S. cerevisiae deletion strains, locus YLR058C, strain SHM2, stronger effect = lower value 1 | S. cerevisiae deletion strains, locus YLR102C, strain apc9, stronger effect = lower value 1 | S. cerevisiae deletion strains, locus YLR113W, strain HOG1, stronger effect = lower value 0.987 | S. cerevisiae deletion strains, locus YLR221C, strain rsa3, stronger effect = lower value 1.01 | S. cerevisiae deletion strains, locus YLR258W, strain gsy2, stronger effect = lower value 1.02 | S. cerevisiae deletion strains, locus YLR262C, strain YPT6 (second series), stronger effect = lower value 1.05 | S. cerevisiae deletion strains, locus YLR262C, strain YPT6, stronger effect = lower value 1.06 | S. cerevisiae deletion strains, locus YLR268W, strain sec22, stronger effect = lower value 1.01 | S. cerevisiae deletion strains, locus YLR320W, strain mms22, stronger effect = lower value 1.02 | S. cerevisiae deletion strains, locus YLR330W, strain CHS5, stronger effect = lower value 1.01 | S. cerevisiae deletion strains, locus YLR342W, strain FKS1 (second series), stronger effect = lower value 0.993 | S. cerevisiae deletion strains, locus YLR342W, strain FKS1, stronger effect = lower value 1.01 | S. cerevisiae deletion strains, locus YLR357W, strain rsc2, stronger effect = lower value 1 | S. cerevisiae deletion strains, locus YLR370C, strain arc18, stronger effect = lower value 1.01 | S. cerevisiae deletion strains, locus YLR371W, strain rom2, stronger effect = lower value 1.01 | S. cerevisiae deletion strains, locus YLR384C, strain iki3, stronger effect = lower value 1.03 | S. cerevisiae deletion strains, locus YLR418C, strain cdc73, stronger effect = lower value 0.999 | S. cerevisiae deletion strains, locus YML016C, strain PPZ1, stronger effect = lower value 1.01 | S. cerevisiae deletion strains, locus YML032C, strain rad52, stronger effect = lower value 1.02 | S. cerevisiae deletion strains, locus YML120C, strain ndi1, stronger effect = lower value 1.01 | S. cerevisiae deletion strains, locus YML124C, strain tub3, stronger effect = lower value 1.02 | S. cerevisiae deletion strains, locus YMR058W, strain fet3, stronger effect = lower value 1.03 | S. cerevisiae deletion strains, locus YMR078C, strain ctf18, stronger effect = lower value 1.02 | S. cerevisiae deletion strains, locus YMR125W, strain sto1, stronger effect = lower value 1.01 | S. cerevisiae deletion strains, locus YMR129W, stronger effect = lower value 1.01 | S. cerevisiae deletion strains, locus YMR205C, strain PFK2, stronger effect = lower value 1.04 | S. cerevisiae deletion strains, locus YMR223W, strain ubp8, stronger effect = lower value 1 | S. cerevisiae deletion strains, locus YMR231W, strain pep5, stronger effect = lower value 1.01 | S. cerevisiae deletion strains, locus YMR263W, strain SAP30, stronger effect = lower value 0.979 | S. cerevisiae deletion strains, locus YMR307W, strain GAS1, stronger effect = lower value 0.972 | S. cerevisiae deletion strains, locus YNL067W, strain RPL9B, stronger effect = lower value 0.962 | S. cerevisiae deletion strains, locus YNL071W, strain lat1, stronger effect = lower value 0.996 | S. cerevisiae deletion strains, locus YNL128W, strain TEP1, stronger effect = lower value 1 | S. cerevisiae deletion strains, locus YNL153C, strain GIM3, stronger effect = lower value 1 | S. cerevisiae deletion strains, locus YNL183C, strain NPR1, stronger effect = lower value 0.962 | S. cerevisiae deletion strains, locus YNL209W, strain ssb2, stronger effect = lower value 1.02 | S. cerevisiae deletion strains, locus YNL233W, strain BNI4, stronger effect = lower value 1 | S. cerevisiae deletion strains, locus YNL248C, strain rpa49, stronger effect = lower value 1.02 | S. cerevisiae deletion strains, locus YNL250W, strain rad50, stronger effect = lower value 1 | S. cerevisiae deletion strains, locus YNL271C, strain bni1, stronger effect = lower value 1.02 | S. cerevisiae deletion strains, locus YNL298W, strain CLA4, stronger effect = lower value 1.03 | S. cerevisiae deletion strains, locus YNL307C, strain MCK1, stronger effect = lower value 1.01 | S. cerevisiae deletion strains, locus YNL322C, strain KRE1 (second series), stronger effect = lower value 0.989 | S. cerevisiae deletion strains, locus YNL322C, strain KRE1, stronger effect = lower value 1 | S. cerevisiae deletion strains, locus YNR049C, strain mso1, stronger effect = lower value 1.01 | S. cerevisiae deletion strains, locus YNR052C, strain pop2, stronger effect = lower value 1.01 | S. cerevisiae deletion strains, locus YOL006C, strain TOP1, stronger effect = lower value 1 | S. cerevisiae deletion strains, locus YOL012C, strain htz1 0.91 | S. cerevisiae deletion strains, locus YOL147C, strain pex11, stronger effect = lower value 1.01 | S. cerevisiae deletion strains, locus YOR001W, strain rrp6, stronger effect = lower value 1.01 | S. cerevisiae deletion strains, locus YOR061W, strain CKA2, stronger effect = lower value 1.01 | S. cerevisiae deletion strains, locus YOR069W, strain VPS5, stronger effect = lower value 0.997 | S. cerevisiae deletion strains, locus YOR070C, strain gyp1, stronger effect = lower value 1 | S. cerevisiae deletion strains, locus YOR080W, strain dia2, stronger effect = lower value 1 | S. cerevisiae deletion strains, locus YOR083W, strain WHI5, stronger effect = lower value 1 | S. cerevisiae deletion strains, locus YOR106W, strain vam3, stronger effect = lower value 1.02 | S. cerevisiae deletion strains, locus YOR136W, strain idh2, stronger effect = lower value 1.02 | S. cerevisiae deletion strains, locus YOR144C, strain elg1, stronger effect = lower value 1.02 | S. cerevisiae deletion strains, locus YOR184W, strain ser1, stronger effect = lower value 0.999 | S. cerevisiae deletion strains, locus YOR231W, strain MKK1, stronger effect = lower value 0.999 | S. cerevisiae deletion strains, locus YOR265W, strain rbl2, stronger effect = lower value 0.996 | S. cerevisiae deletion strains, locus YOR270C, strain vph1, stronger effect = lower value 1.03 | S. cerevisiae deletion strains, locus YOR290C, strain snf2, stronger effect = lower value 1.01 | S. cerevisiae deletion strains, locus YOR316C, strain cot1, stronger effect = lower value 1.02 | S. cerevisiae deletion strains, locus YPL051W, strain arl3, stronger effect = lower value 1.01 | S. cerevisiae deletion strains, locus YPL055C, strain LGE1, stronger effect = lower value 1.01 | S. cerevisiae deletion strains, locus YPL078C, strain atp4, stronger effect = lower value 1.03 | S. cerevisiae deletion strains, locus YPL106C, strain sse1, stronger effect = lower value 1.02 | S. cerevisiae deletion strains, locus YPL240C, strain hsp82, stronger effect = lower value 1.01 | S. cerevisiae deletion strains, locus YPL241C, strain CIN2, stronger effect = lower value 0.996 | S. cerevisiae deletion strains, locus YPL256C, strain CLN2, stronger effect = lower value 0.994 | S. cerevisiae deletion strains, locus YPR119W, strain clb2, stronger effect = lower value 1.02 | S. cerevisiae deletion strains, locus YPR141C, strain kar3, stronger effect = lower value 1.03 | S. cerevisiae deletion strains, locus YPR163C, strain tif3, stronger effect = lower value 1.02 | S. cerevisiae deletion strains, locus YPR167C, strain met16, stronger effect = lower value 1.02 | S. cerevisiae deletion strains, strain wtn01, stronger effect = lower value 1.01 | S. cerevisiae strains, strain wild type, stronger effect = lower value 0.984
